“And” between values parts separate entries of the source, which are not always exact repeats. Equal entries are not always repeated. Records with an inconclusive call do not appear. The source made the active and inactive calls. Unless noted, calls follow the shape of the full dose curve.
Key:
[1] = target: Estrogen receptor (Homo sapiens) (UniProt P03372); test: qHTS assay for small molecule antagonists of estrogen receptor alpha signaling (AID 588513; active = well fitted curve in the direction sought with a large enough effect in the signal ratio, with a control signal flat, not every such curve was filed as active; the % refers to the signal ratio; also: % is scaled to controls: 0 for no effect and ±100 for the full control effect)
Summary of the method: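 ER-alpha-UAS-bla GripTite HEK 293 cells in 2% charcoal/dextran-treated FBS medium; compounds titrated (1:2, duplicate), then stimulated with 0.5 nM 17-beta-estradiol for 18 h at 37C. CCF4 beta-lactamase fluorescence; Hill-fit IC50 and efficacy.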

[2] = target: Estrogen receptor (Homo sapiens) (UniProt P03372); test: qHTS assay for small molecule agonists of estrogen receptor alpha signaling (AID 588514);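 also: 0% = vehicle only and 100% = reference agonist; nearly all actives have a fitted effect of over 70% in size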
Summary of the method: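 Cells were plated at 5000/well, incubated 4 hrs at 37 C, dosed with compound titration series, incubated 18 hrs at 37 C, loaded with CCF4 dye for 2 hrs at RT, then fluorescence was read.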

[3] = target: Glucocorticoid receptor (Homo sapiens) (UniProt P04150); test: qHTS assay for small molecule agonists of glucocorticoid receptor signaling (AID 588532; active = well fitted curve in the direction sought with a large enough effect in the signal ratio, with a control signal flat; the % refers to the signal ratio;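 also: 100% = dexamethasone at 0.1 µM and 0% = DMSO only wells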); conditions: HeLa MMTV-bla, beta-lactamase ratio, agonist, 18 h; active compounds read high; percent of dexamethasone control, DMSO zero
Summary of the method: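 Stimulation of a glucocorticoid response element-driven beta-lactamase gene was measured in HeLa cells. Responses were scaled between DMSO basal and 0.1 uM dexamethasone, then fitted for half-maximal stimulation.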

[4] = target: Glucocorticoid receptor (Homo sapiens) (UniProt P04150); test: qHTS assay for small molecule antagonists of glucocorticoid receptor signaling (AID 588533; active = well fitted inhibition curve with a large enough effect in the signal ratio, with a control signal flat, not every such curve was filed as active; the % refers to the signal ratio;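 also: cells stimulated with 2 nM dexamethasone as agonist; % is scaled to controls: 0 for no effect and ±100 for the full control effect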)
Summary of the method: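 Antagonist-mode qHTS: compound titrations added to GRE-bla HeLa cells, then dexamethasone 2 nM final; 18 h, 37 C. CCF4 FRET fluorescence normalized to dexamethasone and DMSO; IC50 from Hill fit.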

[5] = target: Bile acid receptor (Homo sapiens) (UniProt Q96RI1); test: qHTS assay for small molecule antagonists of farnesoid X receptor signaling (AID 588526); also: % is scaled to controls: 0 for no effect and ±100 for the full control effect
Summary of the method: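 Concentration-response titrations were fitted to the Hill equation for half-maximal inhibition and maximal response, with data normalised to 50 uM chenodeoxycholic acid and DMSO control wells. Cells: FXR-UAS-bla HEK293T, dialyzed FBS.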

[6] = target: Androgen receptor (Homo sapiens) (UniProt P10275); test: qHTS assay for small molecule agonists of androgen receptor signaling (AID 588515; active = well fitted curve in the direction sought with a large enough effect in the signal ratio, with a control signal flat; the % refers to the signal ratio; also: % is scaled to controls: 0 for no effect and ±100 for the full control effect); conditions: AR-UAS-bla HEK293, beta-lactamase ratio, agonist 16 h; active compounds read high
Summary of the method: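 EC50 and efficacy came from Hill fits of titrations (up to 92 uM) normalized to 30 nM R1881 as 100% and DMSO as 0%. Compound exposure was 16 h at 37 C on AR-UAS-bla HEK293 cells, with a 405/460/530 nm CCF4 fluorescence read.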

[7] = target: Androgen receptor (Homo sapiens) (UniProt P10275); test: qHTS assay for small molecule antagonists of androgen receptor signaling (AID 588516; active = well fitted curve in the direction sought with a large enough effect in the signal ratio, with a control signal flat, not every such curve was filed as active; the % refers to the signal ratio; also: % is scaled to controls: 0 for no effect and ±100 for the full control effect)
Summary of the method: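 AR-UAS-bla GripTite HEK 293 cells (2000/well) treated with compound titrations plus 10 nM R1881 for 16 h at 37C. Beta-lactamase read by CCF4 FRET (460/530 nm); IC50 from Hill fits, normalized to R1881 and DMSO control wells.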

Androgen receptor (Homo sapiens), sequence (P10275 whole entry, looked up): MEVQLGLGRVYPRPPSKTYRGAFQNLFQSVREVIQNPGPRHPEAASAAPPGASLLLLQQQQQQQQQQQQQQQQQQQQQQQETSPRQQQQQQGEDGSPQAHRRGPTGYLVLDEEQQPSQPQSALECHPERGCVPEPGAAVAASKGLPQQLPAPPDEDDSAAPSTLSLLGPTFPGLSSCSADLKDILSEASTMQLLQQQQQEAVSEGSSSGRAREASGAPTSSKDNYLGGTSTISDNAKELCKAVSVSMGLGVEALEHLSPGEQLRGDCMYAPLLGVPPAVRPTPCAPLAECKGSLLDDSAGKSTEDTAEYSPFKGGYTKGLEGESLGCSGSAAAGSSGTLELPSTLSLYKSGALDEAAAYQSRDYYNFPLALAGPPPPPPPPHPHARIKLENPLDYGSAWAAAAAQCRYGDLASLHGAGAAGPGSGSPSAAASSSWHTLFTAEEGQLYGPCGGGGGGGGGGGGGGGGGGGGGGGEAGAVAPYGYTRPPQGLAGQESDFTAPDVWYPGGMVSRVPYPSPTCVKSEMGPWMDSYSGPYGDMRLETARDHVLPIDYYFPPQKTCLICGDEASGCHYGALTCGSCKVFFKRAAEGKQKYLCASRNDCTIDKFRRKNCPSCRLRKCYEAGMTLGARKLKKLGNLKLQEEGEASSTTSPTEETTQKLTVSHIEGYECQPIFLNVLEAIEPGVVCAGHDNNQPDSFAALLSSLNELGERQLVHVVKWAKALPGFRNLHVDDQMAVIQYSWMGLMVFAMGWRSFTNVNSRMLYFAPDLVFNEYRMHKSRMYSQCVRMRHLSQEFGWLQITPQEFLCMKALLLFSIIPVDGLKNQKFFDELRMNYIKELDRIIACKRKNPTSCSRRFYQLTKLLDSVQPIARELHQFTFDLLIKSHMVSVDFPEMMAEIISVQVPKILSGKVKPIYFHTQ
Bile acid receptor (Homo sapiens), sequence (Q96RI1 whole entry, looked up): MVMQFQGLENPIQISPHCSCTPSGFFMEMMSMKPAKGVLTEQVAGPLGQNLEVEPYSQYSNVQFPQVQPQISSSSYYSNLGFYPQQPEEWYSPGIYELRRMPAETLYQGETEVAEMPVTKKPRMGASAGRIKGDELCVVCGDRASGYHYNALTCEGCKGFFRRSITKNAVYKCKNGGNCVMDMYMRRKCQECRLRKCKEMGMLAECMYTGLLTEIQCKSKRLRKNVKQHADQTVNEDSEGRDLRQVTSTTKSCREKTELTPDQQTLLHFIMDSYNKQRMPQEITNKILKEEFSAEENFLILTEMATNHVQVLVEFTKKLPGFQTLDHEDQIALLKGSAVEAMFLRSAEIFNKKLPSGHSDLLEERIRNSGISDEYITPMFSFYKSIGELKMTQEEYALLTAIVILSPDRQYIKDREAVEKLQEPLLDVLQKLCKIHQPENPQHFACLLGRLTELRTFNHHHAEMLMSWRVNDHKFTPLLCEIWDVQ
Estrogen receptor (Homo sapiens), sequence (P03372 whole entry, looked up): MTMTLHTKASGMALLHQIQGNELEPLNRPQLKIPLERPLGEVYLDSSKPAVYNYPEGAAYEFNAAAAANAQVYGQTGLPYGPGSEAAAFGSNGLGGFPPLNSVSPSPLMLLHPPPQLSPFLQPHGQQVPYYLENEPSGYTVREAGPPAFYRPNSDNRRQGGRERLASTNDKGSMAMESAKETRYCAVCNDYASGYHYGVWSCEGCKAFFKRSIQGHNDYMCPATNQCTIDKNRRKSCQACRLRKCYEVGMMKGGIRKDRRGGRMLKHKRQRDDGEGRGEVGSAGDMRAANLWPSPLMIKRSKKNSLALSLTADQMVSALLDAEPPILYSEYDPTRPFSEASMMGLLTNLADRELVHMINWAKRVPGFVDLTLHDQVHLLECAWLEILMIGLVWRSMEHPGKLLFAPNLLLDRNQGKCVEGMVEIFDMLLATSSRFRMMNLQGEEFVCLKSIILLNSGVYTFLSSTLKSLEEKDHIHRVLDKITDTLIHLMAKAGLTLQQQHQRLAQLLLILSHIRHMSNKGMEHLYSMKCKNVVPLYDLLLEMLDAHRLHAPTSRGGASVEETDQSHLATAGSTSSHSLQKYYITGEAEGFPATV
Glucocorticoid receptor (Homo sapiens), sequence (P04150 whole entry, looked up): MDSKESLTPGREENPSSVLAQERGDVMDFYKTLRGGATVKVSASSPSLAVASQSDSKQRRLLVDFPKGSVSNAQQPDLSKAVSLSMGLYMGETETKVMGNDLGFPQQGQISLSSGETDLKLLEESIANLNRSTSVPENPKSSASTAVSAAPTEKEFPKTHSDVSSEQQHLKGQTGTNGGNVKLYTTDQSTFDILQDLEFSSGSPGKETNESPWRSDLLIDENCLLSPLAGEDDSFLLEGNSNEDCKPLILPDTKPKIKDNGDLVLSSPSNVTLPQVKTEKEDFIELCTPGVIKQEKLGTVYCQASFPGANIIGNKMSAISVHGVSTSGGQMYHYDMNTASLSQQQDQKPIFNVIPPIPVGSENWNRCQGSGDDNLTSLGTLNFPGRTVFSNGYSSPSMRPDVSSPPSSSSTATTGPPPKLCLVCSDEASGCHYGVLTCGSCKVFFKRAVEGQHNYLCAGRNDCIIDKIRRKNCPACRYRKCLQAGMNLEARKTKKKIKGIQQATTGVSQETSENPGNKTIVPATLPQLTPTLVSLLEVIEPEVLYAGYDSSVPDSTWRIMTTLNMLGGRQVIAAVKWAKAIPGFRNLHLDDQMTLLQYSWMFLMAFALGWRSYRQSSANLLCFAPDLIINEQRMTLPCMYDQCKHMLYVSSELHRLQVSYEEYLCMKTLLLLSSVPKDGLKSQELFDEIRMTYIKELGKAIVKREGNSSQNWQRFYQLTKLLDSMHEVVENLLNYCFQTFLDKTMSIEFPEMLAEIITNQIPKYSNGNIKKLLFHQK

C=CCC1=C(C)C(OC(=O)C2C(C=C(C)C)C2(C)C)CC1=O (stereo not drawn)
inactive: Potency [1] | outcome [2] | activation [3] 11.4% and 2.61% | Potency [4]

CC(C)(O)C(=O)Nc1ccc([N+](=O)[O-])c(C(F)(F)F)c1
inactive: Potency [1] | outcome [2]

O=C(O)COc1nc(Cl)c(Cl)cc1Cl
inactive: Potency [1] | outcome [2] | outcome [5] | activation [3] -16% | Potency [4]

c1cc2ccc3cccc4ccc(c1)c2c34
inactive: Potency [1] | outcome [2] | activation [6] 11.6% and 8.44% | Potency [7] | activation [3] 1.46% and -7.46% | Potency [4]

O=[N+]([O-])c1c(Cl)c(Cl)cc(Cl)c1Cl
inactive: Potency [1] | outcome [2] | outcome [5]

CCOCCOC(C)=O
inactive: Potency [1] | outcome [2] | activation [3] -2.6% | Potency [4]

CCCCC(CC)COC(=O)c1ccccc1C(=O)OCC(CC)CCCC (stereo not drawn)
inactive: Potency [1] | outcome [2] | outcome [5] | activation [3] 0.194% and -1.46% | Potency [4]

COc1nn(CSP(=S)(OC)OC)c(=O)s1
inactive: outcome [2] | outcome [5] | activation [3] 12.2% | Potency [4]

CC(C)(c1ccc(O)cc1)c1ccc(O)cc1
inactive: activation [6] -6.96%

CC(C)Oc1cccc(NC(=O)c2ccccc2C(F)(F)F)c1
inactive: outcome [2] | activation [3] -4.03% | Potency [4]

O=[N+]([O-])c1cc([N+](=O)[O-])c2ccccc2c1
inactive: activation [6] -1.64% | activation [3] -0.539%

O=C(O)c1cc(Oc2ccc(C(F)(F)F)cc2Cl)ccc1[N+](=O)[O-]
inactive: Potency [4]

CCO/N=C(\CC)C1=C(O)CC(c2c(C)cc(C)cc2C)CC1=O (stereo not drawn)
inactive: outcome [2] | activation [6] -1.77% | Potency [7] | outcome [5] | activation [3] -3.56% | Potency [4]

COC(C)(C)CCCC(C)C/C=C/C(C)=C/C(=O)OC(C)C (stereo not drawn)
inactive: activation [6] -13.7% and -1.74% | Potency [7]

C=CC(=O)NCNC(=O)C=C
inactive: Potency [1] | outcome [2] | activation [6] 20.4% and 9.02% | Potency [7] | activation [3] 4.39% and -21.1% | Potency [4]

CO/C=C(/C(=O)OC)c1ccccc1Oc1cc(Oc2ccccc2C#N)ncn1
inactive: activation [3] -0.939%

CCCCCCCCc1ccc(O)cc1
inactive: activation [6] -7.85% and -15.7% | activation [3] 0.354% and -8.06%

OCCCBr
inactive: Potency [1] | outcome [2] | activation [3] -1.2% | Potency [4]

ClC1=C(Cl)[C@]2(Cl)[C@@H]3[C@@H]4C[C@@H]([C@H]5O[C@@H]45)[C@@H]3[C@@]1(Cl)C2(Cl)Cl
inactive: activation [3] -15% | Potency [4]

O=S(=O)(c1ccc(Cl)cc1)c1ccc(Cl)cc1
inactive: Potency [1] | outcome [2] | activation [3] -2.41% and 8.97% | Potency [4]

CS(=O)(=O)c1ccc(C(=O)C2C(=O)CCCC2=O)c([N+](=O)[O-])c1
inactive: outcome [5] | activation [3] 6.35%

O=[N+]([O-])/N=C1\NCCN1Cc1ccc(Cl)nc1
inactive: Potency [1] | outcome [2] | activation [6] 8.09% | Potency [7] | outcome [5] | activation [3] 6.65% | Potency [4]

c1ccc2occc2c1
inactive: Potency [1] | outcome [2]

Nc1ccc(Cl)cc1
inactive: Potency [1] | outcome [2] | Potency [4]

Nc1ccc([N+](=O)[O-])cc1O
inactive: outcome [5]

CCOP(=O)(NC(C)C)Oc1ccc(SC)c(C)c1 (stereo not drawn)
inactive: activation [6] 2.45% and -12.7% | outcome [5] | activation [3] 3.01% and -4.29%

Nc1ccc([N+](=O)[O-])cc1
inactive: activation [6] 7.63% | outcome [5] | activation [3] 0.519%

From PubChem BioAssay (NCATS)
